Among the data in PubChem BioAssay (EPA / NIEHS) are outcome and AC50 values, retold here.

Experiment [1] addresses rat Neonicotinoid receptor (NNR), Chrna7 (gene 25302) (UniProt Q05941). The experiment can be described thus: NVS_LGIC_rNNR_BungSens: NovaScreen (NVS) Ligand-Gated Ion Channel Assay for rat Neonicotinoid receptor (NNR) (AID 2283315). The method, boiled down: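 Rat cortical membrane preparation incubated 2.5 h with tritiated or iodinated radioligand and test chemical. Bound radioactivity was filtered and counted by scintillation, and displacement was analysed against DMSO.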

The nature of experiment [2]: NVS_IC_rCaBTZCHL: NovaScreen (NVS) Ion Channel Assay for Calcium Channel, Type L, Benzothiazepine Site (CaBTZCHL) (AID 2283337). The method in brief:
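Rat cortical membrane preparation incubated 1.5 h with compound and benzothiazepine-site radioligand; loss of filter-bound counts versus DMSO marks displacement. Initial duplicate testing at 25 uM, actives followed up in concentration series.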

The nature of experiment [3]: NVS_IC_rCaDHPRCh_L: NovaScreen (NVS) Ion Channel Assay for rat Calcium Channel, Type L, Dihydropyridine Site (CaDHPRCh_L) (AID 2283320). The method, boiled down: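 Rat cortex membrane preparation; dihydropyridine-site radioligand displacement read 1 h post-dose by filtration and scintillation. Primary single-point screen 25 uM in duplicate, then concentration series to 50 uM maximum; DMSO as negative control.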

The target of experiment [4] is rat Glutamate, AMPA Site (AMPA), Gria1 (gene 50592) (UniProt P19490). Put plainly: NVS_LGIC_rAMPA: NovaScreen (NVS) Ligand-Gated Ion Channel Assay for rat Glutamate, AMPA Site (AMPA) (AID 2283324). The method, boiled down:
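Screening at 25 uM in duplicate preceded concentration series reaching 50 uM for qualifying compounds. Radioligand displacement on rat forebrain membranes, 1 h, filter-based scintillation readout; reduced binding relative to DMSO.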

Experiment [5] deals with rat Gamma-Aminobutyric Acid Type A Receptor, Non-Selective (GABAR-NonSelective), Gabra1 (gene 29705) (UniProt P62813). The experiment can be described thus: NVS_LGIC_rGABAR_NonSelective: NovaScreen (NVS) Ligand-Gated Ion Channel Assay for rat Gamma-Aminobutyric Acid Type A Receptor, Non-Selective (GABAR-NonSelective) (AID 2283326). The method in brief: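 Compounds were first screened in duplicate at 25 uM, with actives run as singleton concentration series (max 50 uM). Binding of a radioligand to rat whole-brain GABA-A preparation was measured by filtration and scintillation counting after 1 h, DMSO baseline.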

Experiment [6] deals with Glutamate receptor ionotropic, kainate 1 (Rattus norvegicus) (UniProt P22756). Put plainly: NVS_IC_rKAR: NovaScreen (NVS) Ion Channel Assay for rat Kainic Acid Receptors (KAR) (AID 2283334; active means hit-call score of the fitted dose curve at least 0.9, where 1 is the maximum; inactive means score below 0.9). The method, boiled down: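 Rat forebrain membrane preparation incubated 1 h with radioligand and test chemical; bound signal read by filtration and scintillation. Single-concentration screen at 25 uM, then concentration series to 50 uM maximum.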

The target in experiment [7] is rat Vasopressin 1 Receptor (V1), Avpr1a (gene 25107) (UniProt P30560). The experiment can be described thus: NVS_GPCR_rV1: NovaScreen (NVS) G Protein-Coupled Receptor Assay for rat Vasopressin 1 Receptor (V1) (AID 2283316). The method in brief: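 Concentration-response up to 50 uM for chemicals passing a threshold such as 30% inhibition in an initial duplicate 25 uM screen. Displacement of radioligand from rat liver membranes measured after 1.5 h by filtration and scintillation.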

Experiment [8] has as its target human Peripheral-type Benzodiazepine Receptor (PBR), TSPO (gene 706) (UniProt P30536). The experiment can be described thus: NVS_MP_hPBR: NovaScreen (NVS) Membrane Protein Assay for human Peripheral-type Benzodiazepine Receptor (PBR) (AID 2283331).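 Further: hits reduce radioligand binding relative to DMSO baseline.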 The method in brief:
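Cell-free radioligand displacement, human colonic membranes, 1 h exposure. Filter radiodetection read-out. Single-concentration duplicates (25 uM), then concentration-response for actives; DMSO negative control.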

For experiment [9], the target named is human Serotonin, 5-Hydroxytryptamine Receptor 3 (5HT3), HTR3A (gene 3359) (UniProt P46098). The experiment can be described thus: NVS_LGIC_h5HT3: NovaScreen (NVS) Ligand-Gated Ion Channel Assay for human Serotonin, 5-Hydroxytryptamine Receptor 3 (5HT3) (AID 2283325). The method in brief:
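Initially tested at 25 uM in duplicate, then up to 50 uM in concentration-response for actives, compounds competed with a radioligand for HEK293-derived human 5-HT3 receptor. Bound counts were measured by filtration and scintillation at 1 h; loss of signal versus DMSO.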

Experiment [10] deals with bovine Gamma-Aminobutyric Acid Type A Receptor Agonist (GABAR Agonist), GABRA1 (gene 780973) (UniProt P08219). Put plainly: NVS_LGIC_bGABAR_Agonist: NovaScreen (NVS) Ligand-Gated Ion Channel Assay for bovine Gamma-Aminobutyric Acid Type A Receptor Agonist (GABAR Agonist) (AID 2283338). The method, boiled down:
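Radioligand binding to bovine cerebellar membranes in agonist format, read by filter-based scintillation counting after 1 h. Primary screen in duplicate at 25 uM, with actives followed in concentration series. Gain of signal versus DMSO.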

Experiment [11] concerns the target rat Opioid Receptor, Non-selective Binding, Oprm1 (gene 25601) (UniProt P33535). Put plainly: NVS_GPCR_rOpiate_NonSelective: NovaScreen (NVS) G Protein-Coupled Receptor Assay for rat Opioid Receptor, Non-selective Binding (AID 2283318). The method, boiled down:
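Filter-based radioligand displacement using rat forebrain membrane preparations, measured 1.5 h post-dosing. Single-concentration duplicate screen at 25 uM, follow-up in concentration series; activity taken as signal loss relative to DMSO.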

Experiment [12] addresses rat Peripheral-type Benzodiazepine Receptor (PBR), Tspo (gene 24230) (UniProt P16257). The experiment can be described thus: NVS_MP_rPBR: NovaScreen (NVS) Membrane Protein Assay for rat Peripheral-type Benzodiazepine Receptor (PBR) (AID 2283335). The method, boiled down: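 Competitive displacement of specific radioligand from rat kidney membrane PBR, read by filtration and scintillation after 1 h. Compounds first tested at 25 uM in duplicate, then in concentration series; signal loss relative to DMSO.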

Another experiment has as its system NCBI gene 24521. Put plainly: NVS_IC_rKATPCh: NovaScreen (NVS) Ion Channel Assay for rat Potassium Channel, ATP-Sensitive (KATPCh) (AID 2283319). The method in brief: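 Primary duplicate screen at 25 uM, then singleton concentration series to 50 uM maximum, in a rat cortex membrane radioligand displacement assay. Binding measured by filtration and scintillation 2 h post-dose; DMSO baseline.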

Experiment [13] concerns the target rat Glutamate, NMDA Agonist Site (GluNMDA), Grin1 (gene 24408) (UniProt P35439). Put plainly: NVS_LGIC_rGluNMDA_Agonist: NovaScreen (NVS) Ligand-Gated Ion Channel Assay for rat Glutamate, NMDA Agonist Site (GluNMDA) (AID 2283327). The method, boiled down: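 Radioligand displacement at the agonist site on rat forebrain membrane preparations, read by filter scintillation after 1 h. Chemicals were first run at 25 uM in duplicate; those passing threshold were titrated to a 50 uM maximum.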

The target in experiment [14] is human Constitutive Androstane Receptor (CAR), NR1I3 (gene 9970) (UniProt Q14994). The experiment can be described thus: NVS_NR_hCAR_Agonist: NovaScreen (NVS) Nuclear Receptor Binding Assay for human Constitutive Androstane Receptor Agonism (CAR) (AID 2283328). The method in brief: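 Actives from a 25 uM duplicate screen were retested in singleton concentration series to 50 uM max. Biochemical TR-FRET assay on extracted CAR protein measured 1 h post-dose, with signal increase over DMSO control.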

The target in experiment [15] is human Androgen Receptor (AR), AR (gene 367) (UniProt P10275). The experiment can be described thus: NVS_NR_hAR: NovaScreen (NVS) Nuclear Receptor Binding Assay for human Androgen Receptor (AR) (AID 2283332). The method in brief: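 LnCAP cell-free extract; radioligand displacement read by scintillation counting after 20 h. Primary screen single concentration 25 uM in duplicate, actives then run as concentration series; loss-of-signal fitted relative to DMSO baseline.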

The target of experiment [16] is Small conductance calcium-activated potassium channel protein 1 (Rattus norvegicus) (UniProt P70606). Put plainly: NVS_IC_rKCaCh: NovaScreen (NVS) Ion Channel Assay for rat Potassium Channel, Ca2+ Act., VI (KCaCh) (AID 2283336). The method, boiled down: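 Filter-based scintillation counting of radioligand bound to rat forebrain membrane preparations, measured 1 h after compound addition. Primary screen used 25 uM in duplicate, with concentration-response follow-up; signal decrease relative to DMSO marks activity.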

Results filed as inconclusive are left out. Activity calls are given as the source filed them. How the source made its calls, unless noted: active means hit-call score of the fitted dose curve at least 0.9, where 1 is the maximum; inconclusive means response in the unintended direction; inactive means score below 0.9.

Glutamate receptor ionotropic, kainate 1 (Rattus norvegicus), sequence (P22756 whole entry, looked up): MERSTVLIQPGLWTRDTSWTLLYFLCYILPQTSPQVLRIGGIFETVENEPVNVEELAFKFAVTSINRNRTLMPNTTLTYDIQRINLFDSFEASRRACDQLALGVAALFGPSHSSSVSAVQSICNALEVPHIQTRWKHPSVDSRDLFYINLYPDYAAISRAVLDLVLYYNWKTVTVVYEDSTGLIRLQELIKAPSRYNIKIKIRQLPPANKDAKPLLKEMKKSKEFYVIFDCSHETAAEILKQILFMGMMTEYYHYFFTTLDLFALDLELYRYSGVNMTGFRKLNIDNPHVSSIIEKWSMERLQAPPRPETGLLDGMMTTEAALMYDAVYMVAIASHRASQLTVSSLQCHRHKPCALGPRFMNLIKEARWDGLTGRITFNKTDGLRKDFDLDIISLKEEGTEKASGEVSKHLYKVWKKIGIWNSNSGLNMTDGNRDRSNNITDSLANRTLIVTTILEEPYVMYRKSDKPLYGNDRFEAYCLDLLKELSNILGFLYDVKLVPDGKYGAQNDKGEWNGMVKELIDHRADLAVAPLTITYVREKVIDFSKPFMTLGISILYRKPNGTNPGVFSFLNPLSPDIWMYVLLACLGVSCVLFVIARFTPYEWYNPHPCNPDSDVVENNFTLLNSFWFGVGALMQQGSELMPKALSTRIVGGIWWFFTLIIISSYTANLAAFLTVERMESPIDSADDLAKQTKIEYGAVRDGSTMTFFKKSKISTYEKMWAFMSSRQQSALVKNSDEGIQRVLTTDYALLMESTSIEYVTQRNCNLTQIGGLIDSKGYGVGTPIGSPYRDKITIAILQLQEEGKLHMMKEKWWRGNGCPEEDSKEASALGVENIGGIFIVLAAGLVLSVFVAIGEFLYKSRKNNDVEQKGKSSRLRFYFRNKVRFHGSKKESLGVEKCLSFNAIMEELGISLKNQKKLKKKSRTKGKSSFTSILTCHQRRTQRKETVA
human Peripheral-type Benzodiazepine Receptor (PBR), TSPO (gene 706), sequence (P30536 whole entry, looked up): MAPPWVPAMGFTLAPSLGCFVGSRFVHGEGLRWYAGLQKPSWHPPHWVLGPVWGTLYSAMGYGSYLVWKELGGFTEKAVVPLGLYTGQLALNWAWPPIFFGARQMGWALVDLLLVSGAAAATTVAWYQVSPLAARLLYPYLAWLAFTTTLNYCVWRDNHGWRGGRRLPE
human Constitutive Androstane Receptor (CAR), NR1I3 (gene 9970), sequence (Q14994 whole entry, looked up): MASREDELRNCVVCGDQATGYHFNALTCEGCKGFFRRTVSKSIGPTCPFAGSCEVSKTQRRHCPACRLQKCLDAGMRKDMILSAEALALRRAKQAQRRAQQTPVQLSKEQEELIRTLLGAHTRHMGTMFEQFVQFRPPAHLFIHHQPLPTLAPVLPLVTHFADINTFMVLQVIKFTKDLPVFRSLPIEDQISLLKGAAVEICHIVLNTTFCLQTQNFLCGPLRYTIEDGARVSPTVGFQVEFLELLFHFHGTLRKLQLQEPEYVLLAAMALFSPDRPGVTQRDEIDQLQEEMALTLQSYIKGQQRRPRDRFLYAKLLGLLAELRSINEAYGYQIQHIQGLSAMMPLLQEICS
rat Glutamate, AMPA Site (AMPA), Gria1 (gene 50592), sequence (P19490 whole entry, looked up): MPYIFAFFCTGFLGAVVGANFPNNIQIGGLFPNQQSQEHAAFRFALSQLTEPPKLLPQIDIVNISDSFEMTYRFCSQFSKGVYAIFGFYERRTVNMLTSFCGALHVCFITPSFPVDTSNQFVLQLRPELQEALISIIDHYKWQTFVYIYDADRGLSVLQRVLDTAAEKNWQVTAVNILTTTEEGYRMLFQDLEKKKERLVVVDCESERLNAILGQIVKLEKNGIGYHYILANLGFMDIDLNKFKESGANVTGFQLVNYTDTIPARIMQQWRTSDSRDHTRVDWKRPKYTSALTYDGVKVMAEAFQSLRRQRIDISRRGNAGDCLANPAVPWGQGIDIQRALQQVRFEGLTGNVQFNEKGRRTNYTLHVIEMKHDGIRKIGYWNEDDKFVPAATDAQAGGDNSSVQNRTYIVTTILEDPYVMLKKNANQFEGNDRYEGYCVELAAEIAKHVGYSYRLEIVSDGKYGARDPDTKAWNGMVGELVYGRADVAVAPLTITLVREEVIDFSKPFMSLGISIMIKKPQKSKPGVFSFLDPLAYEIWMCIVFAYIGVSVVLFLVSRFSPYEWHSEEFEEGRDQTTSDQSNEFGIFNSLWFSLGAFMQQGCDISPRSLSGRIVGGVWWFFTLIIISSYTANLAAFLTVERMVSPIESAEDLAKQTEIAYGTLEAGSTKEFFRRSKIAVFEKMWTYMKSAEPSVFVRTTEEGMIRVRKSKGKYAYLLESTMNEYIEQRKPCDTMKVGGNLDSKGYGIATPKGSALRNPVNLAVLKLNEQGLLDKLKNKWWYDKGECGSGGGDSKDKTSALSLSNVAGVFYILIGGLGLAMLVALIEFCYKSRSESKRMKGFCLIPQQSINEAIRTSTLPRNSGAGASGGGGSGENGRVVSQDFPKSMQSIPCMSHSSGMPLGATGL
rat Opioid Receptor, Non-selective Binding, Oprm1 (gene 25601), sequence (P33535 whole entry, looked up): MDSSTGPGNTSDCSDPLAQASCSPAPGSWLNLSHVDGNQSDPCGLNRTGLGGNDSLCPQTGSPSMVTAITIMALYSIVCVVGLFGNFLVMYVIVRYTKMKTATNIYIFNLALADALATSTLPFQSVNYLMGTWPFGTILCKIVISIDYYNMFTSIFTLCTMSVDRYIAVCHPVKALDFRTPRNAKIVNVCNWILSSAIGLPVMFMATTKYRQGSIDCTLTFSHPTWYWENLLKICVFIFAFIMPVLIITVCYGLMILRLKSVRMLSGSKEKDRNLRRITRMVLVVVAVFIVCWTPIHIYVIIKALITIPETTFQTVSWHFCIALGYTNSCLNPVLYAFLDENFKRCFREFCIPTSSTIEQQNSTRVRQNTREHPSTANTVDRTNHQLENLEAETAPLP
Small conductance calcium-activated potassium channel protein 1 (Rattus norvegicus), sequence (P70606 whole entry, looked up): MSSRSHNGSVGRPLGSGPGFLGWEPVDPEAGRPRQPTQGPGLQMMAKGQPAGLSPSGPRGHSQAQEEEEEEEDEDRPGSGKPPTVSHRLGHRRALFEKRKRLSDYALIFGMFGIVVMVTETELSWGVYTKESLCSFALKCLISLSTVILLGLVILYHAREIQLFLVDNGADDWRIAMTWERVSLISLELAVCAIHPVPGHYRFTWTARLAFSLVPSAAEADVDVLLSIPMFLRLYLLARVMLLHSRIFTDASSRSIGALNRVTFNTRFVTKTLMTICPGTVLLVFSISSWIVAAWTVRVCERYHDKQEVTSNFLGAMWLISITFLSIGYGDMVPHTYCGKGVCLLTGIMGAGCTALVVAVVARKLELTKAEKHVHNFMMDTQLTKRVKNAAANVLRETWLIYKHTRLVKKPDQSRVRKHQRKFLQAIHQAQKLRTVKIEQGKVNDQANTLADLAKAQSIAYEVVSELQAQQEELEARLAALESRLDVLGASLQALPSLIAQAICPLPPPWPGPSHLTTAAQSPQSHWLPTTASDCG
rat Peripheral-type Benzodiazepine Receptor (PBR), Tspo (gene 24230), sequence (P16257 whole entry, looked up): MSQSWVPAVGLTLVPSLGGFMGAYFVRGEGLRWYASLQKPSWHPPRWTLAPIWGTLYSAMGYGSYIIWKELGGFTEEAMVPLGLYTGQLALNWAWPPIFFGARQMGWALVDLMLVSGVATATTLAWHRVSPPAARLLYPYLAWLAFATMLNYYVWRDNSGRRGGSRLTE
rat Neonicotinoid receptor (NNR), Chrna7 (gene 25302), sequence (Q05941 whole entry, looked up): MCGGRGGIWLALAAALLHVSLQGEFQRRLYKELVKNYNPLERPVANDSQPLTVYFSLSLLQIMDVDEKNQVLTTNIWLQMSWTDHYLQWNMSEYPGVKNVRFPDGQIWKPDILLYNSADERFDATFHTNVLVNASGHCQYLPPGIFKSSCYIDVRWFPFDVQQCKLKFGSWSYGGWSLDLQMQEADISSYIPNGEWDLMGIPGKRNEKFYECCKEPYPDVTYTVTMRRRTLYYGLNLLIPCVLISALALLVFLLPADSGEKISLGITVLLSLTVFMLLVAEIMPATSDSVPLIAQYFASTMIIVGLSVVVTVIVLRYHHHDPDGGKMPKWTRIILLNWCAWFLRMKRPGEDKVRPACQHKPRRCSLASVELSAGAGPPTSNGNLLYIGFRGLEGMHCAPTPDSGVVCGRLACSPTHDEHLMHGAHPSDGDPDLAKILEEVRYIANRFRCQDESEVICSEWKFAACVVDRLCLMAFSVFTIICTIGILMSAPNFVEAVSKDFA
human Serotonin, 5-Hydroxytryptamine Receptor 3 (5HT3), HTR3A (gene 3359), sequence (P46098 whole entry, looked up): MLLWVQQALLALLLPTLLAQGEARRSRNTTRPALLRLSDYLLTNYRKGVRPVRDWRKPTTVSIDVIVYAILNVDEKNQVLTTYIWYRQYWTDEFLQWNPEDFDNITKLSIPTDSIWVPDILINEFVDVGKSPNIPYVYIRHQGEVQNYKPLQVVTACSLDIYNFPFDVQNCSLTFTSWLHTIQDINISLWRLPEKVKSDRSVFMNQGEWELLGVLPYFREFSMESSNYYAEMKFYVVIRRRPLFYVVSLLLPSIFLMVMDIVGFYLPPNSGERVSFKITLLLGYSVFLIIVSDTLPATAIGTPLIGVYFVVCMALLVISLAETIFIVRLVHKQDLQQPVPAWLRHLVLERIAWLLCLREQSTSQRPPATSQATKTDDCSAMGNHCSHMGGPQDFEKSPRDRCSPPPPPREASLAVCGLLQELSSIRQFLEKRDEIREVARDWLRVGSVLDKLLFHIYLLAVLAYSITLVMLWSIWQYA
rat Gamma-Aminobutyric Acid Type A Receptor, Non-Selective (GABAR-NonSelective), Gabra1 (gene 29705), sequence (P62813 whole entry, looked up): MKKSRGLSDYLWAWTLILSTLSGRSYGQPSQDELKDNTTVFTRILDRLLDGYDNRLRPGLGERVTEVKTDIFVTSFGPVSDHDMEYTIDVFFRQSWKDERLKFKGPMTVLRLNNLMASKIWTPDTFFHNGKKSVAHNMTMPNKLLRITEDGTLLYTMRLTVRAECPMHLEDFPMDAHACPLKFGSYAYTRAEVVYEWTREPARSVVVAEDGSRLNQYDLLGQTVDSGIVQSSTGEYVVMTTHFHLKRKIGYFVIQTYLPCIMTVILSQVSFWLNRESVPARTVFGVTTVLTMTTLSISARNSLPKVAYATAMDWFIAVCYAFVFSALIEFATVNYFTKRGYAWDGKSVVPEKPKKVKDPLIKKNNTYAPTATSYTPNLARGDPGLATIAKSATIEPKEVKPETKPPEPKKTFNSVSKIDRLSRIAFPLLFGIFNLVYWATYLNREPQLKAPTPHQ

Regarding `Cc1nc(-c2ccc3c(c2)CCN(CCC2CCC(NC(=O)/C=C/c4ccc(F)cc4)CC2)CC3)no1` (stereo not drawn), the compound was classed as inactive in [1] and in experiment [2]. Take `Nc1nc(N)c2nc(CNc3ccc(C(=O)N[C@@H](CCC(=O)O)C(=O)O)cc3)cnc2n1`: the AC50 (as a rule, the concentration giving half of the maximal activity seen) is 25 µM (active) in experiment [3] and 23.2 µM (active) in experiment [4]. Moreover, the outcome in experiment [5] and in [6] was inactive.

Turning to `Cc1cccc(Nc2cc(Cl)nc(SCC(=O)O)n2)c1C`, the results for the concentration at half-maximal activity (AC50) in [7] and in experiment [8] were 2.85 µM (active) and 6.49 µM (active), respectively. For the compound `CCOc1ccc2c(c1)C(C)=CC(C)(C)N2`, the result in [4], in experiment [9] and in experiment [10] was inactive. Regarding `CC(C)c1ccc(C(=O)N=C(N)N)cc1S(C)(=O)=O`, the figures for the half-maximal activity concentration (AC50) in experiment [11] and in [8] were 5.07 µM (active) and 12.3 µM (active), respectively. In addition, in experiment [12], the compound was called inactive.

Take `CCCc1cc(=O)[nH]c(=S)[nH]1`: the result with NCBI gene 24521 was inactive. For `Cc1cc(=O)[nH]c(=S)[nH]1`, the outcome in experiment [3] was inactive.

Consider `NC(=O)Cn1c(=O)cc(CCN2CCN(c3nccc4sccc34)CC2)c2ccc(F)cc21`, for which the AC50 in experiment [11] was 1.45 µM (active); in [8], 1.77 µM (active); in experiment [12], 1.6 µM (active). Regarding `CCCCC(CC)COC(=O)CC(C(=O)OCC(CC)CCCC)S(=O)(=O)O` (stereo not drawn), the half-maximal activity concentration (AC50) in experiment [13] was 38.3 µM (active). On to `CC(C)(C)c1cc(O)c(C(C)(C)C)cc1O`, for which the outcome in [14] was inactive.

For the compound `CCCCCCCCCCCCCO`, the call in [14] was inactive. Consider `CCCCCCCCCCC`, for which the compound was classed as inactive in [15]. `COc1cc(S(=O)(=O)O)c(C)cc1N=Nc1c(O)ccc2cc(S(=O)(=O)O)ccc12`: the result in [6] and in [2] was inactive.

`CCCCCCC(=O)OCC`: in experiment [6], the outcome was inactive. With `CC=Cc1ccc(O)c(OC)c1`, the result in experiment [16] was inactive.

With `CCCCN(CCCC)CCCC`, the result in experiment [16] was inactive.
